The whole screen tested about 5,500 compounds, of which about 2,000 (36%) were called active. Roughly 18% stayed inconclusive and do not appear here. Rule as the data show it: active = normalized growth mostly below about 0.91 (no sharp cut-off); inconclusive = no clear call, values can overlap the other calls; inactive = mostly above about 0.92. Some of the results follow.
Experiment: chemical genetic growth profiling, strain panel (AID 1159580);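 also: tested at 20 µM; growth read once vehicle control cultures reached saturation at 30 °C; 1 = growth at the plate median or of vehicle wells; lower values mean less growth of the strain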
Conditions: S. cerevisiae deletion strains, growth OD

Measured: normalized growth

CCN1CCC[C@H]1CNC(=O)c1c(OC)ccc(I)c1O
inactive: locus YAL040C, strain CLN3, stronger effect = lower value 1.01 | locus YCL061C, strain MRC1 (second series), stronger effect = lower value 1 | locus YDR150W, strain NUM1, stronger effect = lower value 0.986 | locus YDR363W, strain ESC2, stronger effect = lower value 1.01 | locus YER002W, strain NOP16, stronger effect = lower value 0.996 | locus YGR229C, strain SMI1, stronger effect = lower value 0.92 | locus YJR075W, strain HOC1, stronger effect = lower value 0.984 | locus YMR307W, strain GAS1, stronger effect = lower value 1 | locus YNL175C, strain NOP13, stronger effect = lower value 1 | locus YNL197C, strain WHI3, stronger effect = lower value 1.02 | locus YNL224C, strain SQS1, stronger effect = lower value 1.01 | locus YNL322C, strain KRE1, stronger effect = lower value 0.996 | locus YOR083W, strain WHI5 (second series), stronger effect = lower value 0.974 | locus YPL055C, strain LGE1, stronger effect = lower value 0.972 | locus YPL241C, strain CIN2, stronger effect = lower value 0.998
